Measured values from PubChem BioAssay AID1159580 (chemical genetic matrix, 2015).
Screen size: about 5,500 compounds; about 2,000 (36%) were called active. Roughly 18% stayed inconclusive and do not appear here. No stated cut-off is given here; in the data, active means normalized growth mostly below about 0.91 (no sharp cut-off); inconclusive means no clear call, values can overlap the other calls; inactive means mostly above about 0.92. The list shows a part of the results.

Experiment: chemical genetic growth profiling, strain panel (AID 1159580);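 further: tested at 20 µM; growth read once vehicle control cultures reached saturation at 30 °C; 1 = growth at the plate median or of vehicle wells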
Settings: S. cerevisiae deletion strains, growth OD

Measured: normalized growth

CC1=NS(=O)(=O)c2cc(Cl)ccc2N1
inactive: locus YAL021C, strain ccr4, stronger effect = lower value 0.919 | locus YAL026C, strain drs2, stronger effect = lower value 0.972 | locus YAL030W, strain snc1, stronger effect = lower value 0.987 | locus YAL040C, strain CLN3, stronger effect = lower value 1 | locus YBL061C, strain skt5, stronger effect = lower value 0.984 | locus YBR009C, strain hhf1, stronger effect = lower value 0.984 | locus YBR023C, strain chs3, stronger effect = lower value 0.971 | locus YBR171W, strain sec66, stronger effect = lower value 0.972 | locus YBR231C, strain swc5, stronger effect = lower value 0.995 | locus YBR279W, strain paf1, stronger effect = lower value 0.952 | locus YCL011C, strain gbp2, stronger effect = lower value 0.985 | locus YCL016C, strain dcc1, stronger effect = lower value 0.976 | locus YCL061C, strain MRC1 (second series), stronger effect = lower value 0.995 | locus YCL069W, strain vba3, stronger effect = lower value 0.967 | locus YCR088W, strain abp1, stronger effect = lower value 0.971 | locus YDL005C, strain med2, stronger effect = lower value 0.972 | locus YDL040C, strain nat1, stronger effect = lower value 0.958 | locus YDR001C, strain nth1, stronger effect = lower value 0.967 | locus YDR069C, strain doa4, stronger effect = lower value 0.937 | locus YDR137W, strain rgp1, stronger effect = lower value 0.957 | locus YDR150W, strain NUM1, stronger effect = lower value 1.01 | locus YDR159W, strain sac3, stronger effect = lower value 0.936 | locus YDR195W, strain ref2 0.899 | locus YDR297W, strain sur2, stronger effect = lower value 0.974 | locus YDR334W, strain swr1, stronger effect = lower value 0.936 | locus YDR335W, strain msn5, stronger effect = lower value 0.971 | locus YDR363W, strain ESC2, stronger effect = lower value 0.973 | locus YDR392W, strain spt3, stronger effect = lower value 0.971 | locus YEL003W, strain gim4, stronger effect = lower value 0.984 | locus YEL037C, strain rad23, stronger effect = lower value 0.944 | locus YEL061C, strain CIN8 (second series), stronger effect = lower value 0.972 | locus YER002W, strain NOP16, stronger effect = lower value 0.999 | locus YER015W, strain faa2, stronger effect = lower value 0.971 | locus YER016W, strain bim1, stronger effect = lower value 0.963 | locus YER111C, strain swi4, stronger effect = lower value 0.99 | locus YER155C, strain BEM2 (second series), stronger effect = lower value 0.994 | locus YFR010W, strain ubp6, stronger effect = lower value 0.946 | locus YGL167C, strain pmr1, stronger effect = lower value 0.95 | locus YGL173C, strain kem1, stronger effect = lower value 0.995 | locus YGL227W, strain vid30, stronger effect = lower value 0.967 | locus YGL240W, strain doc1, stronger effect = lower value 0.953 | locus YGL253W, strain hxk2, stronger effect = lower value 0.951 | locus YGR078C, strain PAC10, stronger effect = lower value 1.01 | locus YHR013C, strain ard1, stronger effect = lower value 0.925 | locus YHR027C, strain rpn1, stronger effect = lower value 0.977 | locus YHR030C, strain SLT2, stronger effect = lower value 0.96 | locus YHR079C, strain IRE1, stronger effect = lower value 0.969 | locus YHR142W, strain chs7, stronger effect = lower value 0.948 | locus YJL092W, strain hpr5, stronger effect = lower value 0.986 | locus YJL095W, strain BCK1 (second series), stronger effect = lower value 0.961 | locus YJL095W, strain BCK1, stronger effect = lower value 0.974 | locus YJL115W, strain asf1, stronger effect = lower value 0.948 | locus YJL129C, strain trk1, stronger effect = lower value 0.975 | locus YJL154C, strain vps35, stronger effect = lower value 0.989 | locus YJL164C, strain tpk1, stronger effect = lower value 0.977 | locus YJL166W, strain qcr8, stronger effect = lower value 0.963 | locus YJL187C, strain SWE1, stronger effect = lower value 0.979 | locus YJR066W, strain TOR1, stronger effect = lower value 0.948 | locus YJR075W, strain HOC1, stronger effect = lower value 0.991 | locus YKL160W, strain elf1, stronger effect = lower value 0.981 | locus YKR026C, strain gcn3, stronger effect = lower value 0.958 | locus YKR091W, strain srl3, stronger effect = lower value 0.969 | locus YLL001W, strain dnm1, stronger effect = lower value 0.969 | locus YLL026W, stronger effect = lower value 0.985 | locus YLL041C, strain sdh2, stronger effect = lower value 0.981 | locus YLR027C, strain aat2, stronger effect = lower value 0.975 | locus YLR113W, strain HOG1, stronger effect = lower value 0.951 | locus YLR221C, strain rsa3, stronger effect = lower value 0.986 | locus YLR258W, strain gsy2, stronger effect = lower value 0.971 | locus YLR262C, strain YPT6 (second series), stronger effect = lower value 0.961 | locus YLR320W, strain mms22, stronger effect = lower value 0.971 | locus YLR342W, strain FKS1, stronger effect = lower value 0.992 | locus YLR357W, strain rsc2, stronger effect = lower value 0.944 | locus YLR370C, strain arc18, stronger effect = lower value 0.963 | locus YLR384C, strain iki3, stronger effect = lower value 0.984 | locus YML120C, strain ndi1, stronger effect = lower value 0.98 | locus YMR058W, strain fet3, stronger effect = lower value 0.97 | locus YMR125W, strain sto1, stronger effect = lower value 0.955 | locus YMR129W, stronger effect = lower value 0.955 | locus YMR205C, strain PFK2, stronger effect = lower value 0.966 | locus YMR231W, strain pep5, stronger effect = lower value 0.963 | locus YMR307W, strain GAS1, stronger effect = lower value 0.993 | locus YNL071W, strain lat1, stronger effect = lower value 0.949 | locus YNL175C, strain NOP13, stronger effect = lower value 1 | locus YNL183C, strain NPR1, stronger effect = lower value 0.906 | locus YNL197C, strain WHI3, stronger effect = lower value 0.996 | locus YNL209W, strain ssb2, stronger effect = lower value 0.979 | locus YNL224C, strain SQS1, stronger effect = lower value 1 | locus YNL248C, strain rpa49, stronger effect = lower value 0.998 | locus YNL322C, strain KRE1 (second series), stronger effect = lower value 0.966 | locus YNL322C, strain KRE1, stronger effect = lower value 0.953 | locus YNR049C, strain mso1, stronger effect = lower value 0.974 | locus YOR001W, strain rrp6, stronger effect = lower value 0.958 | locus YOR070C, strain gyp1, stronger effect = lower value 0.99 | locus YOR080W, strain dia2, stronger effect = lower value 0.942 | locus YOR083W, strain WHI5 (second series), stronger effect = lower value 1.02 | locus YOR083W, strain WHI5, stronger effect = lower value 0.958 | locus YOR106W, strain vam3, stronger effect = lower value 0.983 | locus YOR231W, strain MKK1, stronger effect = lower value 0.978 | locus YOR265W, strain rbl2, stronger effect = lower value 0.975 | locus YOR270C, strain vph1, stronger effect = lower value 0.888 | locus YOR290C, strain snf2, stronger effect = lower value 0.965 | locus YPL051W, strain arl3, stronger effect = lower value 0.994 | locus YPL055C, strain LGE1, stronger effect = lower value 0.987 | locus YPL078C, strain atp4, stronger effect = lower value 0.985 | locus YPL106C, strain sse1, stronger effect = lower value 0.92 | locus YPL240C, strain hsp82, stronger effect = lower value 0.967 | locus YPL241C, strain CIN2, stronger effect = lower value 0.992 | locus YPL256C, strain CLN2, stronger effect = lower value 0.97
